# Measured values from PMC8384837, “Expanding the binding specificity for RNA recognition by a PUF domain”.
# Assays:
# Experiment in all cases: yeast three-hybrid, YBZ-1, SC-Leu-His + 0.5 mM 3-AT, 4 days
# Conditions in all cases: tags: N-Gal4 AD-HA kept; label: inside an RPR1-promoter hybrid RNA with tandem MS2 sites; ssRNA
# PUM1 PUF domain R3-DYS = PUM1 PUF domain R3-DYS (Homo sapiens, UniProt Q14671 828-1176, C935D;R936Y;Q939S)
# In short: (§1)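 Each repeat of the Pumilio-1 PUF domain was randomized at its three base-contacting residues, and these libraries were co-expressed from a centromeric plasmid with matching RNA elements in strain YBZ-1. After four days on SC-Leu (input) or SC-Leu-His + 0.5 mM 3-AT (selection), the repeat regions were PCR-amplified and Illumina-sequenced. The interaction score compares variant frequency between input and selection as a log change, computed in log2 with a pseudocount of 1 for absent variants.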
# PUM1 PUF domain R5-RQT = PUM1 PUF domain R5-RQT (Homo sapiens, UniProt Q14671 828-1176, C1007R;R1008Q;Q1011T)
# In short: as §1
# PUM1 PUF domain R4-QPG = PUM1 PUF domain R4-QPG (Homo sapiens, UniProt Q14671 828-1176, N971Q;H972P;Q975G)
# In short: as §1
# PUM1 PUF domain R5-DWY = PUM1 PUF domain R5-DWY (Homo sapiens, UniProt Q14671 828-1176, C1007D;R1008W;Q1011Y)
# In short: as §1
# PUM1 PUF domain R5-PFG = PUM1 PUF domain R5-PFG (Homo sapiens, UniProt Q14671 828-1176, C1007P;R1008F;Q1011G)
# In short: as §1
# PUM1 PUF domain R4-KGY = PUM1 PUF domain R4-KGY (Homo sapiens, UniProt Q14671 828-1176, N971K;H972G;Q975Y)
# In short: as §1
# PUM1 PUF domain R5-GRK = PUM1 PUF domain R5-GRK (Homo sapiens, UniProt Q14671 828-1176, C1007G;Q1011K)
# In short: as §1
# PUM1 PUF domain R4-WGA = PUM1 PUF domain R4-WGA (Homo sapiens, UniProt Q14671 828-1176, N971W;H972G;Q975A)
# In short: as §1
# PUM1 PUF domain R3-WAR = PUM1 PUF domain R3-WAR (Homo sapiens, UniProt Q14671 828-1176, C935W;R936A;Q939R)
# In short: as §1
# PUM1 PUF domain R7-GND = PUM1 PUF domain R7-GND (Homo sapiens, UniProt Q14671 828-1176, S1079G;E1083D)
# In short: as §1
# PUM1 PUF domain R4-IML = PUM1 PUF domain R4-IML (Homo sapiens, UniProt Q14671 828-1176, N971I;H972M;Q975L)
# In short: as §1
# PUM1 PUF domain R5-RGV = PUM1 PUF domain R5-RGV (Homo sapiens, UniProt Q14671 828-1176, C1007R;R1008G;Q1011V)
# In short: as §1
# PUM1 PUF domain R5-KSD = PUM1 PUF domain R5-KSD (Homo sapiens, UniProt Q14671 828-1176, C1007K;R1008S;Q1011D)
# In short: as §1
# PUM1 PUF domain R8-KHQ = PUM1 PUF domain R8-KHQ (Homo sapiens, UniProt Q14671 828-1176, N1122K;Y1123H)
# In short: as §1
# PUM1 PUF domain R8-RYF = PUM1 PUF domain R8-RYF (Homo sapiens, UniProt Q14671 828-1176, N1122R;Q1126F)
# In short: as §1
# PUM1 PUF domain R5-KLI = PUM1 PUF domain R5-KLI (Homo sapiens, UniProt Q14671 828-1176, C1007K;R1008L;Q1011I)
# In short: as §1
# PUM1 PUF domain R5-RYI = PUM1 PUF domain R5-RYI (Homo sapiens, UniProt Q14671 828-1176, C1007R;R1008Y;Q1011I)
# In short: as §1
# PUM1 PUF domain R3-YYA = PUM1 PUF domain R3-YYA (Homo sapiens, UniProt Q14671 828-1176, C935Y;R936Y;Q939A)
# In short: as §1
# PUM1 PUF domain R3-RAQ = PUM1 PUF domain R3-RAQ (Homo sapiens, UniProt Q14671 828-1176, C935R;R936A)
# In short: as §1
# PUM1 PUF domain R4-SQR = PUM1 PUF domain R4-SQR (Homo sapiens, UniProt Q14671 828-1176, N971S;H972Q;Q975R)
# In short: as §1
# Sequence of PUM1 PUF domain R5-DWY (Q14671 828-1176 C1007D/R1008W/Q1011Y): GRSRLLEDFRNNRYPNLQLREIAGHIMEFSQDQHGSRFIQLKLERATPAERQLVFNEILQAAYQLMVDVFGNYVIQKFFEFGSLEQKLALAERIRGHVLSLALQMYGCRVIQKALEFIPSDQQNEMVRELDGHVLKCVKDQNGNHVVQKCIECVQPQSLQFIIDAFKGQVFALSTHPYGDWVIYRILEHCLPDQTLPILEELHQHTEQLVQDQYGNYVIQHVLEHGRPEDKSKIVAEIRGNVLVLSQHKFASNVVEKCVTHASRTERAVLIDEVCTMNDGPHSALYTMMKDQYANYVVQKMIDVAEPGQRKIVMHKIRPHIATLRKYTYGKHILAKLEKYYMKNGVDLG
# Sequence of PUM1 PUF domain R4-QPG (Q14671 828-1176 N971Q/H972P/Q975G): as the sequence (Q14671 828-1176 C1007D/R1008W/Q1011Y) above, with N144Q, H145P, Q148G, D180C, W181R, Y184Q counted along it
# Sequence of PUM1 PUF domain R5-GRK (Q14671 828-1176 C1007G/Q1011K): as the sequence (Q14671 828-1176 C1007D/R1008W/Q1011Y) above, with D180G, W181R, Y184K counted along it
# Sequence of PUM1 PUF domain R4-WGA (Q14671 828-1176 N971W/H972G/Q975A): as the sequence (Q14671 828-1176 C1007D/R1008W/Q1011Y) above, with N144W, H145G, Q148A, D180C, W181R, Y184Q counted along it
# Sequence of PUM1 PUF domain R5-RQT (Q14671 828-1176 C1007R/R1008Q/Q1011T): as the sequence (Q14671 828-1176 C1007D/R1008W/Q1011Y) above, with D180R, W181Q, Y184T counted along it
# Sequence of PUM1 PUF domain R5-KSD (Q14671 828-1176 C1007K/R1008S/Q1011D): as the sequence (Q14671 828-1176 C1007D/R1008W/Q1011Y) above, with D180K, W181S, Y184D counted along it
# Sequence of PUM1 PUF domain R5-RGV (Q14671 828-1176 C1007R/R1008G/Q1011V): as the sequence (Q14671 828-1176 C1007D/R1008W/Q1011Y) above, with D180R, W181G, Y184V counted along it
# Sequence of PUM1 PUF domain R3-WAR (Q14671 828-1176 C935W/R936A/Q939R): as the sequence (Q14671 828-1176 C1007D/R1008W/Q1011Y) above, with C108W, R109A, Q112R, D180C, W181R, Y184Q counted along it
# Sequence of PUM1 PUF domain R5-PFG (Q14671 828-1176 C1007P/R1008F/Q1011G): as the sequence (Q14671 828-1176 C1007D/R1008W/Q1011Y) above, with D180P, W181F, Y184G counted along it
# Sequence of PUM1 PUF domain R4-SQR (Q14671 828-1176 N971S/H972Q/Q975R): as the sequence (Q14671 828-1176 C1007D/R1008W/Q1011Y) above, with N144S, H145Q, Q148R, D180C, W181R, Y184Q counted along it
# Sequence of PUM1 PUF domain R5-RYI (Q14671 828-1176 C1007R/R1008Y/Q1011I): as the sequence (Q14671 828-1176 C1007D/R1008W/Q1011Y) above, with D180R, W181Y, Y184I counted along it
# Sequence of PUM1 PUF domain R3-RAQ (Q14671 828-1176 C935R/R936A): as the sequence (Q14671 828-1176 C1007D/R1008W/Q1011Y) above, with C108R, R109A, D180C, W181R, Y184Q counted along it
# Sequence of PUM1 PUF domain R8-RYF (Q14671 828-1176 N1122R/Q1126F): as the sequence (Q14671 828-1176 C1007D/R1008W/Q1011Y) above, with D180C, W181R, Y184Q, N295R, Q299F counted along it
# Sequence of PUM1 PUF domain R5-KLI (Q14671 828-1176 C1007K/R1008L/Q1011I): as the sequence (Q14671 828-1176 C1007D/R1008W/Q1011Y) above, with D180K, W181L, Y184I counted along it
# Sequence of PUM1 PUF domain R4-IML (Q14671 828-1176 N971I/H972M/Q975L): as the sequence (Q14671 828-1176 C1007D/R1008W/Q1011Y) above, with N144I, H145M, Q148L, D180C, W181R, Y184Q counted along it
# Sequence of PUM1 PUF domain R8-KHQ (Q14671 828-1176 N1122K/Y1123H): as the sequence (Q14671 828-1176 C1007D/R1008W/Q1011Y) above, with D180C, W181R, Y184Q, N295K, Y296H counted along it
# Sequence of PUM1 PUF domain R3-YYA (Q14671 828-1176 C935Y/R936Y/Q939A): as the sequence (Q14671 828-1176 C1007D/R1008W/Q1011Y) above, with C108Y, R109Y, Q112A, D180C, W181R, Y184Q counted along it
# Sequence of PUM1 PUF domain R7-GND (Q14671 828-1176 S1079G/E1083D): as the sequence (Q14671 828-1176 C1007D/R1008W/Q1011Y) above, with D180C, W181R, Y184Q, S252G, E256D counted along it
# Sequence of PUM1 PUF domain R4-KGY (Q14671 828-1176 N971K/H972G/Q975Y): as the sequence (Q14671 828-1176 C1007D/R1008W/Q1011Y) above, with N144K, H145G, Q148Y, D180C, W181R, Y184Q counted along it
# Sequence of PUM1 PUF domain R3-DYS (Q14671 828-1176 C935D/R936Y/Q939S): as the sequence (Q14671 828-1176 C1007D/R1008W/Q1011Y) above, with C108D, R109Y, Q112S, D180C, W181R, Y184Q counted along it
sequence,measurement,setting,value
GGCUAGAACUAGUGGAUCCCCCGGCGCCCGGCGGCUCGAGCCCGGGUAAGUGUAAAUAGUCUGCAUGCCGCCGGGCGCCAUGCCUGCAGGUCGACUCUAGAAAACAUG,binding signal,PUM1 PUF domain R3-DYS,4.59 log2 enrichment (interaction score)
same,binding signal,PUM1 PUF domain R5-RQT,1.57 log2 enrichment (interaction score)
same,binding signal,PUM1 PUF domain R4-QPG,2.21 log2 enrichment (interaction score)
same,binding signal,PUM1 PUF domain R5-DWY,6.99 log2 enrichment (interaction score)
same,binding signal,PUM1 PUF domain R5-PFG,6.32 log2 enrichment (interaction score)
same,binding signal,PUM1 PUF domain R4-KGY,4.05 log2 enrichment (interaction score)
same,binding signal,PUM1 PUF domain R5-GRK,3.37 log2 enrichment (interaction score)
same,binding signal,PUM1 PUF domain R4-WGA,3.8 log2 enrichment (interaction score)
GGCUAGAACUAGUGGAUCCCCCGGCGCCCGGCGGCUCGAGCCCGGGUAAGUGUAAGUAGUCUGCAUGCCGCCGGGCGCCAUGCCUGCAGGUCGACUCUAGAAAACAUG,binding signal,PUM1 PUF domain R3-WAR,2.85 log2 enrichment (interaction score)
GGCUAGAACUAGUGGAUCCCCCGGCGCCCGGCGGCUCGAGCCCGGGUAAGUUUAAAUAGUCUGCAUGCCGCCGGGCGCCAUGCCUGCAGGUCGACUCUAGAAAACAUG,binding signal,PUM1 PUF domain R7-GND,3.28 log2 enrichment (interaction score)
GGCUAGAACUAGUGGAUCCCCCGGCGCCCGGCGGCUCGAGCCCGGGUAAGUGUAGAUAGUCUGCAUGCCGCCGGGCGCCAUGCCUGCAGGUCGACUCUAGAAAACAUG,binding signal,PUM1 PUF domain R4-IML,3.09 log2 enrichment (interaction score)
GGCUAGAACUAGUGGAUCCCCCGGCGCCCGGCGGCUCGAGCCCGGGUAAGUGUAUAUAGUCUGCAUGCCGCCGGGCGCCAUGCCUGCAGGUCGACUCUAGAAAACAUG,binding signal,PUM1 PUF domain R4-QPG,5.06 log2 enrichment (interaction score)
GGCUAGAACUAGUGGAUCCCCCGGCGCCCGGCGGCUCGAGCCCGGGUAAGUGUUAAUAGUCUGCAUGCCGCCGGGCGCCAUGCCUGCAGGUCGACUCUAGAAAACAUG,binding signal,PUM1 PUF domain R5-RGV,0.34 log2 enrichment (interaction score)
same,binding signal,PUM1 PUF domain R5-KSD,1.41 log2 enrichment (interaction score)
same,binding signal,PUM1 PUF domain R5-GRK,4.85 log2 enrichment (interaction score)
GGCUAGAACUAGUGGAUCCCCCGGCGCCCGGCGGCUCGAGCCCGGGUAAGCGUAAAUAGUCUGCAUGCCGCCGGGCGCCAUGCCUGCAGGUCGACUCUAGAAAACAUG,binding signal,PUM1 PUF domain R8-KHQ,4.7 log2 enrichment (interaction score)
same,binding signal,PUM1 PUF domain R8-RYF,4.88 log2 enrichment (interaction score)
GGCUAGAACUAGUGGAUCCCCCGGCGCCCGGCGGCUCGAGCCCGGGUAAGUGUGAAUAGUCUGCAUGCCGCCGGGCGCCAUGCCUGCAGGUCGACUCUAGAAAACAUG,binding signal,PUM1 PUF domain R5-DWY,2.39 log2 enrichment (interaction score)
same,binding signal,PUM1 PUF domain R5-GRK,1.55 log2 enrichment (interaction score)
GGCUAGAACUAGUGGAUCCCCCGGCGCCCGGCGGCUCGAGCCCGGGUAAGUGUCAAUAGUCUGCAUGCCGCCGGGCGCCAUGCCUGCAGGUCGACUCUAGAAAACAUG,binding signal,PUM1 PUF domain R5-RGV,2.55 log2 enrichment (interaction score)
same,binding signal,PUM1 PUF domain R5-RQT,4.99 log2 enrichment (interaction score)
same,binding signal,PUM1 PUF domain R5-KLI,2.75 log2 enrichment (interaction score)
same,binding signal,PUM1 PUF domain R5-KSD,2.5 log2 enrichment (interaction score)
same,binding signal,PUM1 PUF domain R5-DWY,1.16 log2 enrichment (interaction score)
same,binding signal,PUM1 PUF domain R5-RYI,3.71 log2 enrichment (interaction score)
same,binding signal,PUM1 PUF domain R5-GRK,2.77 log2 enrichment (interaction score)
GGCUAGAACUAGUGGAUCCCCCGGCGCCCGGCGGCUCGAGCCCGGGUAAGUGUAAUUAGUCUGCAUGCCGCCGGGCGCCAUGCCUGCAGGUCGACUCUAGAAAACAUG,binding signal,PUM1 PUF domain R3-YYA,3.25 log2 enrichment (interaction score)
same,binding signal,PUM1 PUF domain R3-RAQ,3.8 log2 enrichment (interaction score)
same,binding signal,PUM1 PUF domain R3-WAR,2.65 log2 enrichment (interaction score)
GGCUAGAACUAGUGGAUCCCCCGGCGCCCGGCGGCUCGAGCCCGGGUAAGUGUACAUAGUCUGCAUGCCGCCGGGCGCCAUGCCUGCAGGUCGACUCUAGAAAACAUG,binding signal,PUM1 PUF domain R4-QPG,3.33 log2 enrichment (interaction score)
same,binding signal,PUM1 PUF domain R4-SQR,3.07 log2 enrichment (interaction score)
same,binding signal,PUM1 PUF domain R4-WGA,3.39 log2 enrichment (interaction score)
